Source: PubChem (National Center for Advancing Translational Sciences (NCATS))
GCN5L2 inh: blocks human GCN5L2 histone acetyltransferase; Q92830; GCN5L2 HAT assay, ThioGlo1 CoA-SH fluorescence; Potency, µM (highest dose often 58.9 µM), inactives show top-dose activity change, negative = inhibition, usual class: inhibitors; hit rate 0.21% among 390,000; further: potency means the concentration at half of the fitted maximal effect; on the % scale 0 is the no-effect control and ±100 the full control effect
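Titration-based screen in which CoA formation is detected via maleimide probe ThioGlo1 (50uM) turning fluorescent on thiol reaction; substrates H3(1-25) 75uM and acetyl-CoA 70uM, GCN5L2 20nM, 20 min incubation at room temperature.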
Pol kappa inh-1: inhibitors of human DNA polymerase kappa; Potency, µM (doses to about 107 µM), without a hit: at the top dose activity, negative = inhibition, hits mostly inhibitors; purified Pol kappa, fluorescent DNA synthesis assay, 10 min; hit rate 0.53% among 400,000; Q9UBT6; further: potency means the concentration at half of the fitted maximal effect; on the % scale 0 is the no-effect control and ±100 the full control effect
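Pol kappa 10 nM + cpd, 15 min RT; start w/ substrate 50 nM final; fluorescence kinetic read, 0 and 10 min. Neg ctrl: buffer, no enzyme.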
GLS inhibitor: glutaminase GLS (human) inhibition | GLS enzymatic activity, qHTS titration | Potency, µM (highest dose often 45.5 µM), for inactives: at the top dose activity change, negative = inhibition, actives largely listed as inhibitors | hit rate 0.21% among 410,000 | AID 624170; further: potency means the concentration at half of the fitted maximal effect; on the % scale 0 is the no-effect control and ±100 the full control effect
Target sequence (O94925 whole entry, looked up): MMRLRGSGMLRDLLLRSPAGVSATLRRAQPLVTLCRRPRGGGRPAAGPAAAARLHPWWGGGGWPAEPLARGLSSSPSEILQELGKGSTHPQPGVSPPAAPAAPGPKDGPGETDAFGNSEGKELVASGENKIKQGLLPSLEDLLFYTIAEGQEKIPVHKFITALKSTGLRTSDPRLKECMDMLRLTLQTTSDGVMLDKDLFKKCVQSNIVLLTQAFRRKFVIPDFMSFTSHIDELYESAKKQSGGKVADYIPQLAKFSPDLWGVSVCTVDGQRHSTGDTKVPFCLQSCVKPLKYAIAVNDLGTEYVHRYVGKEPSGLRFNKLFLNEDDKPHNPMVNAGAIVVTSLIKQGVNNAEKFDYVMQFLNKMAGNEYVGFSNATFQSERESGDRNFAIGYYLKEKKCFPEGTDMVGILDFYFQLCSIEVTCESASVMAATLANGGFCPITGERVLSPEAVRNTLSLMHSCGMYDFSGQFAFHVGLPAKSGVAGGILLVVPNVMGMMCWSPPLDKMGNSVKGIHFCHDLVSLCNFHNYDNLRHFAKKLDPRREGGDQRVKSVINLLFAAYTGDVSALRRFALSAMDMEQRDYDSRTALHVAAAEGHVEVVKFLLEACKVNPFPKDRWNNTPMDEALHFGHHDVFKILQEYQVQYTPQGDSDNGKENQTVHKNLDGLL
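Enzyme dispensed in phosphate buffer (45 mM, pH 8.2, 0.02% Tween-20), compounds pinned in, then 1 mM L-glutamine solution and the glutamate oxidase–HRP–Amplex Red mix added; fluorescence read immediately and again after 30 min at room temperature.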
Pol beta inh: blocks human DNA polymerase beta activity; P06746; Pol beta primer extension/strand displacement, fluorescence kinetic; Potency, µM (series often up to 114 µM), for inactives: at the highest dose activity change, negative = inhibition, usual class: inhibitors; hit rate 1.3% among 340,000; AID 485314; further: potency means the concentration at half of the fitted maximal effect; on the % scale 0 is the no-effect control and ±100 the full control effect
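Homogeneous kinetic assay of primer extension and strand displacement by 10 nM Pol beta, preincubated 15 min at room temperature with compound before 50 nM substrate (final) was added. Read at 0 and 10 min; four-parameter Hill fit.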
POLI inh: inhibitors of human DNA polymerase iota; Q9UNA4; Pol iota fluorescent replication assay, 10 min; Potency, µM (series often up to 115 µM), for the others: at the top dose activity, negative = inhibition, usual class: inhibitors; hit rate 1% among 390,000; further: potency means the concentration at half of the fitted maximal effect
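Pol iota at 10 nM preincubated 15 min with compounds at room temperature; reaction started with fluorescent substrate, 50 nM final. Fluorescence read kinetically at 0 and 10 min; buffer-only wells as negative control.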
Pol eta inh-1: inhibitors of human DNA polymerase eta; recombinant Pol eta, fluorescent DNA replication assay; Potency, µM (doses to about 114 µM), for the others: at the top dose activity change, negative = inhibition, actives largely listed as inhibitors; hit rate 1.2% among 390,000; AID 588591; further: potency means the concentration at half of the fitted maximal effect; on the % scale 0 is the no-effect control and ±100 the full control effect
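Pol eta (10 nM) was preincubated with compounds for 15 min at room temperature, after which fluorescent replication substrate (50 nM final) was added to start the reaction. Fluorescence was read kinetically at 0 and 10 min.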
GALK inh confirm: confirmation of human galactokinase (GALK) inhibitors; shares compounds with Pol eta inh-1; purified GALK, Kinase-Glo ATP depletion luminescence; Potency, µM (series often up to 115 µM), for inactives: top-dose activity, negative = inhibition, usual class: inhibitors; hit rate 70% among 150; AID 2015
GALK redox cs: redox cycling activity in phenol red-HRP assay | shares compounds with Pol eta inh-1 | AID 2035 | Potency, µM (series often up to 115 µM), for inactives: at the highest dose activity change, negative = H2O2 signal, actives largely listed as inhibitors | hit rate 40% among 150 | Phenol red-HRP H2O2 redox cycling, absorbance 600 nm
HEK293 viability: reduces HEK-293 cell viability in GALK counter-screen; shares compounds with Pol eta inh-1; HEK-293 viability, ATP luminescence (CellTiter-Glo), 24/48 h; Potency, µM (titrated, usually from 46.1 µM), without a hit: at the top dose activity change, negative = cytotoxicity, most hits filed as inhibitors; hit rate 10% among 170; AID 2547; further: potency means the concentration at half of the fitted maximal effect; on the % scale 0 is the no-effect control and ±100 the full control effect
Pol kappa inh-2: confirmation of human DNA polymerase kappa inhibitors; shares compounds with Pol eta inh-1; purified Pol-kappa, fluorescent strand-displacement substrate; Potency, µM, most hits filed as inhibitors; hit rate 76% among 920; further: potency means the concentration at half of the fitted maximal effect
Pol eta inh-2: Pol eta (human) inhibition, cherry-pick confirmation; shares compounds with Pol eta inh-1; Pol eta primer extension, TAMRA/BHQ fluorescence, 10 min; Potency, µM, hits mostly inhibitors; hit rate 64% among 2,600; AID 720502; further: potency means the concentration at half of the fitted maximal effect
* = called active by the depositor; ? = inconclusive; nt = not tested or not shown; [ ] = dose if it differs, or a comment. Hits are enriched below; roughly 2.4% of the tested compounds scored in any of these assays. The call rests on the fitted dose curve; in most records, active means well fitted curve in the direction sought with a large enough effect; inconclusive means small, poorly fitted or top-dose-only effect, or another doubt; inactive means no such curve, though single readings can be large; an effect the other way counts as inactive or inconclusive.

SMILES | GCN5L2 inh | Pol kappa inh-1 | GLS inhibitor | Pol beta inh | POLI inh | Pol eta inh-1 | Pol eta inh-2 | others
CCOC(=O)c1cc(-c2ccc(/C=C3/C(=O)NC(=O)C(C#N)=C3C)o2)ccc1Cl | ? | ? | -10.3% | 35.5µM* | ? | 28.2µM* | 47.8*
CC(Nc1nc(-c2ccc(F)cc2)cs1)c1nc2cc(Cl)c(Cl)cc2n1CCCO (stereo not given) | nt | 2.8% | 7.4% | nt | ? | -0.3% | nt
O=C(O)c1ccc(CNc2ccccc2C(=O)O)cc1 | -3.6% | ? | 62.8% | 11.2µM* | ? | ? | ?
CCc1ccc(NC(=O)CSc2nnc(-c3ccccc3)n2C)cc1 | nt | -6.7% | nt | nt | -3.4% | nt | nt
Cc1ccc(N2C(=O)C3C4C=CC(C4)C3C2=O)cc1C (stereo not given) | 0.3% | -15.6% | -6.3% | 14.6% | 0.5% | -11.7% | nt
O=C(CNC(=O)c1ccccc1O)N/N=C/c1cc(Br)ccc1OC(=O)/C=C/c1ccco1 | -18.4% | ? | ? | -4.0% | ? | ? | nt
Cc1ccccc1OCc1ccc(-c2nc(C#N)c(NCc3cccnc3)o2)o1 | -15.8% | -15.5% | 6.4% | 17.1% | -10.1% | -17.9% | nt
C(=C1NCCN1)c1cccc2ccccc12 | nt | nt | -6.3% | nt | nt | nt | nt
CCN(CC)CCOC(=O)c1ccc(N)cc1Cl | nt | nt | -3.1% | nt | nt | nt | nt
Cc1cc(C(F)(F)F)nc(SCc2ccc(C(=O)O)o2)n1 | -2.3% | -32.2% | ? | 39.8µM* | 22.4µM* | 8.91µM* | ?
CC1(C)OC(C)(C)/C(=C/Nc2ccc(O)cc2)C1=O | -15.9% | -28.4% | 58.1% | ? | ? | 17.8µM* | ? | Pol kappa inh-2=?
CC1CCN(S(=O)(=O)c2ccc3c(c2)C(Cl)(Cl)C(=O)N3)CC1 | nt | nt | -25.9% | nt | nt | 31.6µM* | ?
COC(=O)c1cc(C(=O)OC)cc(-n2c(C)cc(C(=O)COC(=O)CNS(=O)(=O)c3ccc(C)cc3)c2C)c1 | -8.0% | -31.9% | 211.8% | -4.9% | ? | 22.4µM* | ?
Nc1ccc(/C=C/c2nccc3ccccc23)cc1 | nt | -15.0% | nt | nt | ? | nt | nt
CCn1cc(C(=O)O)c(=O)c2cc(F)c(N3CCN(S(=O)(=O)c4ccc5c(c4)OCCO5)CC3)cc21 | -7.2% | 10.1% | 10.9% | 0.8% | 2.1% | 34.1% | nt
